Several values for one entry are separate records, joined by “and”; a condition that tells them apart may be missing. Identical values can stand only once. Activity calls are given as the source filed them. How the source made its calls: active means hit-call score of the fitted dose curve at least 0.9, where 1 is the maximum; inactive means score below 0.9.
What was measured:
[1] = molecular target: CCAAT/enhancer-binding protein beta (Homo sapiens) (UniProt P17676); assay: ATG_C_EBP_CIS: Attagene CIS-FACTORIAL HepG2 Assay for human CCAAT/Enhancer Binding Protein (C/EBP) beta (AID 2282927); details: HepG2 Attagene cis-factorial transcription factor reporter; actives raise or lower the signal
Procedure, shortened: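 Endogenous C/EBPb-driven reporter transcripts measured in transfected human HepG2 cells at 24 h via RT-PCR and capillary electrophoresis of labelled fragments. Activity fitted in both directions relative to DMSO baseline.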

[2] = ATG_CMV_CIS: Attagene CIS-FACTORIAL HepG2 Assay for human CMV (Internal Marker) (AID 2282928); details: HepG2 CMV promoter reporter, transcription factor profiling; actives raise or lower the signal;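 further: endpoint acts as a background internal control marker rather than a target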
Procedure, shortened: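 After transient transfection of HepG2 with reporter transcription units driven by cis-regulatory promoters, cells receive test chemical for 24 h. Labeled reporter amplicons, digested with HpaI, are sized and quantified by capillary electrophoresis against DMSO.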

[3] = ATG_DR4_LXR_CIS: Attagene CIS-FACTORIAL HepG2 Assay for human Liver X Receptor (LXR), DR4 submotif (AID 2282929); details: HepG2 Attagene DR4 cis-reporter, mRNA transcription; actives raise or lower the signal
Procedure, shortened: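 HepG2, transient MRTU transfection, cis-element (DR4) promoter; 24 h compound exposure; total RNA → oligo(dT) RT → PCR → 6-FAM primer extension → HpaI cut → CE. Gain/loss vs DMSO, bidirectional fit.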

[4] = molecular target: Aryl hydrocarbon receptor (Homo sapiens) (UniProt P35869); assay: ATG_Ahr_CIS: Attagene CIS-FACTORIAL HepG2 Assay for human Aryl Hydrocarbon Receptor (Ahr) (AID 2282930); details: HepG2 AhR cis-factorial reporter transcription; actives raise or lower the signal
Procedure, shortened: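 Reporter mRNA levels, quantified by RT-PCR and fluorescent capillary electrophoresis, reflect endogenous AhR transcriptional activity in HepG2 cells carrying transfected cis-promoter reporter constructs. Readout at 24 h post-dose; gain or loss fitted against DMSO baseline.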

[5] = ATG_AP_1_CIS: Attagene CIS-FACTORIAL HepG2 Assay for human Activator Protein 1 (AP-1) (AID 2282931); details: HepG2 Attagene cis-factorial AP-1 reporter mRNA; actives raise or lower the signal
Procedure, shortened: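 Transient MRTU transfection of HepG2 → 24 h chemical treatment → RNA isolation, RT-PCR, 6-FAM labelling, HpaI digest → capillary electrophoresis. Fit: bidirectional, DMSO negative control.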

[6] = ATG_AP_2_CIS: Attagene CIS-FACTORIAL HepG2 Assay for human Activator Protein 2 (AP-2) (AID 2282932); details: HepG2 AP-2 cis-reporter, Attagene transcription factor profiling; actives raise or lower the signal
Procedure, shortened: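 Step one: transient transfection of HepG2 with reporter transcription units. Step two: 24 h chemical exposure. Step three: RNA extraction, RT-PCR, labelled fragment analysis by capillary electrophoresis; DMSO serves as baseline.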

[7] = ATG_BRE_CIS: Attagene CIS-FACTORIAL HepG2 Assay for human Bone Morphogenetic Protein (BMP) Response Element (BRE) (AID 2282933); details: HepG2 BMP response element reporter, Attagene transcription factor profiling; actives raise or lower the signal
Procedure, shortened: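 Transient MRTU transfection of human HepG2 liver cells; 24 h compound treatment; total RNA isolated, reverse-transcribed, PCR-amplified, 6-FAM labelled, HpaI-cut, capillary electrophoresis. DMSO = negative control/baseline, bidirectional fit.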

[8] = molecular target: Transcription factor E2F1 (Homo sapiens) (UniProt Q01094); assay: ATG_E2F_CIS: Attagene CIS-FACTORIAL HepG2 Assay for human E2F Transcription Factor 1 (AID 2282935); details: HepG2 Attagene cis-reporter, E2F reporter RNA transcripts; actives raise or lower the signal
Procedure, shortened: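 Total RNA from 24 h-treated, reporter-transfected HepG2 cells undergoes DNase I treatment, oligo(dT) reverse transcription, PCR and 6-FAM primer extension before capillary electrophoresis.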

[9] = ATG_E_Box_CIS: Attagene CIS-FACTORIAL HepG2 Assay for human Enhancer Box (E-box) (AID 2282936); details: HepG2 E-box cis-reporter transcription, actives raise or lower the signal
Procedure, shortened: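 DMSO served as negative control and baseline for bidirectional fitting. Human hepatoma HepG2 cells, transiently transfected with cis-reporter constructs, were dosed 24 h; reporter mRNA read by RT-PCR and capillary electrophoresis.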

[10] = ATG_M_61_CIS: Attagene CIS-FACTORIAL HepG2 Assay for M61 Transcription Factor (Internal Marker) (AID 2282937); details: HepG2 Attagene CIS-FACTORIAL M61 internal marker reporter; actives raise or lower the signal
Procedure, shortened: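 Human liver HepG2, transient MRTU transfection (cis promoter elements), 24 h compound. Total RNA → oligo(dT) RT → PCR → FAM label → HpaI → CE. Internal background marker; bidirectional fitting, DMSO = baseline.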

[11] = ATG_EGR_CIS: Attagene CIS-FACTORIAL HepG2 Assay for human Early Growth Response 1 (EGR1) (AID 2282938); details: HepG2 Attagene CIS-FACTORIAL EGR reporter mRNA; actives raise or lower the signal
Procedure, shortened: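 Transient transfection of human HepG2 with multiple cis-regulated reporter units, chemical exposure 24 h, total RNA isolated. Reverse transcription, PCR, fluorescent labelling and capillary electrophoresis quantify reporter transcripts; activity fitted bidirectionally against DMSO.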

[12] = ATG_ERE_CIS: Attagene CIS-FACTORIAL HepG2 Assay for Estrogen Response Element (ERE) (AID 2282940); details: HepG2 ERE cis-reporter, Attagene RNA transcript; actives raise or lower the signal
Procedure, shortened: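 Transient MRTU transfection of human HepG2; cis-element promoters; 24 h dosing; total RNA → RT (oligo dT) → PCR → 6-FAM primer extension → HpaI digest → CE fluorescence. Bidirectional fit, DMSO baseline.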

[13] = ATG_Ets_CIS: Attagene CIS-FACTORIAL HepG2 Assay for human Erythroblast Transformation Specific (ETS) (AID 2282941); details: HepG2 ETS cis-reporter transcription, actives raise or lower the signal
Procedure, shortened: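 Human HepG2 hepatoma cells were transiently transfected with promoter-driven reporter constructs and treated for 24 hours. Reporter transcripts were quantified by RT-PCR with fluorescent primer extension; bidirectional curve fitting used DMSO as reference.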

[14] = molecular target: Hepatocyte nuclear factor 3-beta (Homo sapiens) (UniProt Q9Y261); assay: ATG_FoxA2_CIS: Attagene CIS-FACTORIAL HepG2 Assay for human Forkhead box A2 (FOXA2) (AID 2282942); details: HepG2 cis-reporter transcription factor activity, 24 h; actives raise or lower the signal
Procedure, shortened: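 Transient MRTU transfection of HepG2 liver cells; 24 h treatment; total RNA → oligo(dT) RT → PCR → FAM primer extension → HpaI cut → CE. Bidirectional fit vs DMSO.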

[15] = ATG_FoxO_CIS: Attagene CIS-FACTORIAL HepG2 Assay for human Forkhead box O (FoxO) (AID 2282943); details: HepG2 Attagene cis-reporter, FoxO element, mRNA; actives raise or lower the signal
Procedure, shortened: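 Endogenous transcription factor activity read from multiplexed cis-promoter reporter transcripts in transiently transfected HepG2, 24 h after dosing. Reporter RNA measured via RT-PCR plus capillary electrophoresis of FAM-labeled products; gain or loss relative to DMSO.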

[16] = ATG_GATA_CIS: Attagene CIS-FACTORIAL HepG2 Assay for human GATA Binding Protein (AID 2282944); details: HepG2 GATA cis-element reporter, Attagene multiplex mRNA; actives raise or lower the signal
Procedure, shortened: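 Transient MRTU transfection, HepG2, 24 h compound exposure. Total RNA → oligo(dT) RT → PCR → 6-FAM primer extension → HpaI cut → CE. Bidirectional fit vs DMSO.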

[17] = ATG_GLI_CIS: Attagene CIS-FACTORIAL HepG2 Assay for human Zinc Finger Protein GLI1 (AID 2282945); details: HepG2, Attagene cis-factorial reporter mRNA, GLI element; actives raise or lower the signal
Procedure, shortened: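 Bidirectional curve fits relative to DMSO, using reporter mRNA levels from RT-PCR plus capillary electrophoresis. Cells were HepG2 transiently carrying cis-regulated reporter constructs, harvested 24 h after dosing.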

[18] = molecular target: Retinoic acid receptor alpha (Homo sapiens) (UniProt P10276); assay: ATG_DR5_RAR_CIS: Attagene CIS-FACTORIAL HepG2 Assay for human Retinoic Acid Receptor Alpha (RARE), DR5 submotif (AID 2282934); details: HepG2 Attagene cis-factorial RARE DR5 reporter, mRNA; actives raise or lower the signal
Procedure, shortened: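 Reporter transcripts from a DR5-regulated unit, measured via RT-PCR plus capillary electrophoresis, reflect endogenous RAR activity in transiently transfected human HepG2 liver cells. Exposure lasted 24 h; gain or loss of signal scored against DMSO.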

[19] = ATG_M_19_CIS: Attagene CIS-FACTORIAL HepG2 Assay for M19 Transcription Factor (Internal Marker) (AID 2282939); details: HepG2 Attagene CIS-FACTORIAL M19 internal marker reporter; actives raise or lower the signal
Procedure, shortened: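 Transfect HepG2 with MRTU reporter library → dose chemical, 24 h → isolate total RNA, reverse-transcribe with oligo(dT) → PCR, 6-FAM label, HpaI cut (2 h, 37 C) → capillary electrophoresis. Bidirectional fit vs DMSO.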

[20] = ATG_CRE_CIS: Attagene CIS-FACTORIAL HepG2 Assay for human cAMP Responsive Element (CRE) binding protein 3 (AID 2282926); details: HepG2 CRE cis-reporter, Attagene multiplexed mRNA; actives raise or lower the signal
Procedure, shortened: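 Multiplexed transcription-unit reporters transfected into HepG2; 24 h dosing; RT-PCR/capillary electrophoresis fluorescence read-out; bidirectional fit vs DMSO.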

Measured: AC50

Chain of Transcription factor E2F1 (Homo sapiens) (Q01094 whole entry, looked up): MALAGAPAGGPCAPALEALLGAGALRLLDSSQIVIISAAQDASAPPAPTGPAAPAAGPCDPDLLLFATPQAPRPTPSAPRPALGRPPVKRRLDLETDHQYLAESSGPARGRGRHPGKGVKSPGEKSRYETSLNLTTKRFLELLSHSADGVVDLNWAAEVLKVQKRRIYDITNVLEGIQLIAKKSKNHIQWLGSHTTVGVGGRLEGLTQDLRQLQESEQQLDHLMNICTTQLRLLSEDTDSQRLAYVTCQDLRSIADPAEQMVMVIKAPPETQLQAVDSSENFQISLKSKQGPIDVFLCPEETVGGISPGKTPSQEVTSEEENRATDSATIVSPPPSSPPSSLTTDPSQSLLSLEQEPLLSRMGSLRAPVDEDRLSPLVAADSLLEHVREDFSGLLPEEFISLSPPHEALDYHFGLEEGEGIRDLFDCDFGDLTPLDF
Chain of Retinoic acid receptor alpha (Homo sapiens) (P10276 whole entry, looked up): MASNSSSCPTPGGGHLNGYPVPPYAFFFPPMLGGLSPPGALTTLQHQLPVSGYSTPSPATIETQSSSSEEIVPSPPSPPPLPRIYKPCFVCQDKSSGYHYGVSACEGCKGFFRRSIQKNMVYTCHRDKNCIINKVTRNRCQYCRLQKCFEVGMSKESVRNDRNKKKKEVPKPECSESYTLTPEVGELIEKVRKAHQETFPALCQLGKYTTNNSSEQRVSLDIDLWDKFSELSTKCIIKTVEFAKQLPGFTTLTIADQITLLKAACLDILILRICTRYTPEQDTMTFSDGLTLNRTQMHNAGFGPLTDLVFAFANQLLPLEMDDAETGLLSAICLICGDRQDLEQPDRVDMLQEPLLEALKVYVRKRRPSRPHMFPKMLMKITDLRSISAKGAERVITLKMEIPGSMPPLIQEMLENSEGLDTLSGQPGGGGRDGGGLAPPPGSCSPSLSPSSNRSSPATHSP
Chain of Aryl hydrocarbon receptor (Homo sapiens) (P35869 whole entry, looked up): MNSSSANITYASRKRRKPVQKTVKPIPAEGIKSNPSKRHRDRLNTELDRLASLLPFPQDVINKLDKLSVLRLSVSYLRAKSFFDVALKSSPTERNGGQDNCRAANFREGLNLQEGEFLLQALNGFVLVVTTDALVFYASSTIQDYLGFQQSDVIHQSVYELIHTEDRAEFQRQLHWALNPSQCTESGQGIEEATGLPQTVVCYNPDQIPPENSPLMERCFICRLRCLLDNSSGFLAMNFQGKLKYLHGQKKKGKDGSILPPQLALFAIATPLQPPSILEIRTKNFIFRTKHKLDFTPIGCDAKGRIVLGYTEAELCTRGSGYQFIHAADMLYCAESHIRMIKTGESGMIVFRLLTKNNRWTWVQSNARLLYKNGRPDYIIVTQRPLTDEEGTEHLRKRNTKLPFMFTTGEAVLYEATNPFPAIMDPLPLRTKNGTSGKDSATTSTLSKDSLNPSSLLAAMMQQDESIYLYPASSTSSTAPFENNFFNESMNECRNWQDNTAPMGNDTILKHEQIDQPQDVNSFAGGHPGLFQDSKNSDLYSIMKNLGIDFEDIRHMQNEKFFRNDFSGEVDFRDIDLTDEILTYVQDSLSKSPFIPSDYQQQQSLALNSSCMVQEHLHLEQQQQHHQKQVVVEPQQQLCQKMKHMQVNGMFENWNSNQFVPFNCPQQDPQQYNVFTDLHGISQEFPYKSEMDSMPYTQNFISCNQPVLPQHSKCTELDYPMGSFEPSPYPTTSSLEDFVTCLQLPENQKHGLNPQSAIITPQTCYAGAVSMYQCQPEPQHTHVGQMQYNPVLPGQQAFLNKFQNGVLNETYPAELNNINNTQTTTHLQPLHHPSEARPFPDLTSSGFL
Chain of Hepatocyte nuclear factor 3-beta (Homo sapiens) (Q9Y261 whole entry, looked up): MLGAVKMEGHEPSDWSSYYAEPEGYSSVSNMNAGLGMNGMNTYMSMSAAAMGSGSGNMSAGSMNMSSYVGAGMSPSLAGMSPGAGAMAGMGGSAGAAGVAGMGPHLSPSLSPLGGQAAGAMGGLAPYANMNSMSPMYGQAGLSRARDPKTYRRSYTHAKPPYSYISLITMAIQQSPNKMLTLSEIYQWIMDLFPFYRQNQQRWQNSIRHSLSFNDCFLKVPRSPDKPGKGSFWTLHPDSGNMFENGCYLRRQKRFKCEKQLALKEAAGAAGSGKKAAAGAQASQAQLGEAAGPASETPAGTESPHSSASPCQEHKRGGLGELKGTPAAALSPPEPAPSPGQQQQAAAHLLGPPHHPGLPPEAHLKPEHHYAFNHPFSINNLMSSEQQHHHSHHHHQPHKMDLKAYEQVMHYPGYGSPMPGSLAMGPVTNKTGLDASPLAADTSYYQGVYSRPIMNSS
Chain of CCAAT/enhancer-binding protein beta (Homo sapiens) (P17676 whole entry, looked up, the tested form may be a part): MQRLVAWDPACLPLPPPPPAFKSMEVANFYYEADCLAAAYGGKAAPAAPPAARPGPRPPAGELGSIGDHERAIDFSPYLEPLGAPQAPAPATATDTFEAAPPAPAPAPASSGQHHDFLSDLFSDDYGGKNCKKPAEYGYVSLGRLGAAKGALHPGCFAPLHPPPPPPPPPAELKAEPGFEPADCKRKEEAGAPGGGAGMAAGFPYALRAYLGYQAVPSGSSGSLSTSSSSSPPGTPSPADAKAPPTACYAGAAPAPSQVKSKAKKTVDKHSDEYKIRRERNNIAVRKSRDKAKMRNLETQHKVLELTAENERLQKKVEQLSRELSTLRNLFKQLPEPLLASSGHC

CCCCCCCCOC(=O)c1cc(O)c(O)c(O)c1
active: [5] 6.37 µM
not listed: [18] | [19] | [20]
inactive: all other assays above

CCCCCCCCCCCC[N+](C)(C)C
active: [3] 22.4 µM and 33.4 µM | [5] 33.4 µM and 12.7 µM | [7] 33.4 µM and 27.1 µM | [9] 33.4 µM and 22.5 µM
not listed: [12] | [20]
inactive: all other assays above

Cc1ccc2oc(CN(Cc3ccccc3)C(=O)Nc3c(F)cc(F)cc3F)c(-c3ccc(Cl)cc3)c2c1
not listed: [20]
inactive: all other assays above

CC[C@H](NC(=O)c1cc(F)ccc1NS(=O)(=O)c1cccc2cccnc12)c1ccccc1
not listed: [20]
inactive: all other assays above

O=CCCCC=O
not listed: [4] | [18] | [19]
inactive: all other assays above

Cc1oc2c(NC(=O)c3c(Cl)cccc3Cl)cccc2c1C(C)(C)O
active: [2] 6.16 µM | [4] 4.28 µM | [5] 38 µM | [7] 152 µM | [11] 47.6 µM | [14] 27.3 µM
not listed: [18] | [20]
inactive: all other assays above

CCCOC(=O)c1cc(O)c(O)c(O)c1
active: [2] 58.6 µM | [8] 169 µM | [12] 12.4 µM
not listed: [20]
inactive: all other assays above

— PubChem BioAssay (EPA / NIEHS)
